Of roughly 7,900 targets only a part is listed; those with a hit were picked by preference. About 0.6% of all pairs of compound and target were hits. Unmarked numbers belong to inactive results.
What was measured:
Assay in all cases: log2 fold change, soluble protein after heating vs DMSO (PISA); higher = thermal stabilisation; K562 cells, 10 uM, 30 min; active = over 0.2 and 3.5 SD of the protein, either way, in both replicates (recomputed)
[1] = compound: Cc1ccc(NC(=O)c2ccc(CN3CC[C@H](N(C)C)C3)c(C(F)(F)F)c2)cc1Nc1nccc(-c2cncnc2)n1 [bafetinib]
Summary of the method: (§1)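 For each measurement, 10 μM compound was applied for 30 min to K562 cells at 2×10^6 cells/mL. Aliquots were heated for 3 min across 48°C-58°C, pooled, and extracted in PBS with 0.5% NP-40 at 4°C; the supernatant after 21,000xg for 90 min was soluble protein. This was quantified by TMTpro 16plex LC-MS/MS with channel sums equalised, and thermal stability was reported relative to control samples from duplicates, on a log2 fold-change scale.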

[2] = compound: Cc1cccc(CC(=O)N2CCc3c2ccc(-c2cn(C)c4ncnc(N)c24)c3F)n1
Summary of the method: as §1

[3] = compound: Cc1cn(-c2cc(NC(=O)c3ccc(C)c(Nc4nccc(-c5cccnc5)n4)c3)cc(C(F)(F)F)c2)cn1 [nilotinib]
Summary of the method: as §1

[4] = compound: Cc1nc(Nc2n[nH]c3c2CN(C(=O)N[C@H](CN(C)C)c2ccccc2)C3(C)C)c2sccc2n1
Summary of the method: as §1

[5] = compound: Cc1nc(Nc2ncc(C(=O)Nc3c(C)cccc3Cl)s2)cc(N2CCN(CCO)CC2)n1 [dasatinib]
Summary of the method: as §1

[6] = compound: Cc1ncc(-c2ccnc(Nc3ccc(S(C)(=O)=O)cc3)n2)n1C(C)C
Summary of the method: as §1

[7] = compound: Cn1cc(-c2ccc3c(c2)CCN3C(=O)Cc2cccc(C(F)(F)F)c2)c2c(N)ncnc21
Summary of the method: as §1

[8] = compound: Cn1cc(-c2ccc3nnc(C(F)(F)c4ccc5ncccc5c4)n3n2)cn1
Summary of the method: as §1

[9] = compound: Cn1cncc1[C@@](N)(c1ccc(Cl)cc1)c1ccc2c(c1)c(-c1cccc(Cl)c1)cc(=O)n2C [tipifarnib]
Summary of the method: as §1

[10] = compound: FC(F)(F)c1ccc(/C=C/c2nc(COc3ccc(CCCCn4ccnn4)cc3)co2)cc1 [mubritinib]
Summary of the method: as §1

[11] = compound: NC(=O)Nc1cc(-c2cccc(F)c2)sc1C(=O)N[C@H]1CCCNC1
Summary of the method: as §1

[12] = compound: NC(=O)c1cnc(N[C@@H]2CCCC[C@@H]2N)nc1Nc1cccc(-n2nccn2)c1
Summary of the method: as §1

[13] = compound: NC1(c2ccc(-c3nc4ccn5c(=O)[nH]nc5c4cc3-c3ccccc3)cc2)CCC1
Summary of the method: as §1

[14] = compound: NCC(=O)Nc1ccc(-n2nc(C(F)(F)F)cc2-c2ccc3c(ccc4ccccc43)c2)cc1
Summary of the method: as §1

[15] = compound: Nc1ccccc1NC(=O)c1ccc(CNC(=O)OCc2cccnc2)cc1 [entinostat]
Summary of the method: as §1

[16] = compound: O=C(CCCCCCC(=O)Nc1ccccc1)NO [vorinostat]
Summary of the method: as §1

[17] = compound: O=C(CCCCCCNC(=O)c1cnc(N(c2ccccc2)c2ccccc2Cl)nc1)NO [citarinostat]
Summary of the method: as §1

[18] = compound: O=C(O)c1ccc2c(c1)nc(Nc1cccc(Cl)c1)c1ccncc12 [silmitasertib]
Summary of the method: as §1

[19] = compound: O=C1NC(=O)C(c2cnc3ccccn23)=C1c1cn2c3c(cc(F)cc13)CN(C(=O)N1CCCCC1)CC2
Summary of the method: as §1

[20] = compound: c1cc(OCCN2CCCCC2)cc(-c2n[nH]c3ccc(-c4nnc[nH]4)cc23)c1
Summary of the method: as §1

Target: NUCKS1 (UniProt Q9H1E3)
UniProt Q9H1E3, sequence (Q9H1E3 whole entry, looked up): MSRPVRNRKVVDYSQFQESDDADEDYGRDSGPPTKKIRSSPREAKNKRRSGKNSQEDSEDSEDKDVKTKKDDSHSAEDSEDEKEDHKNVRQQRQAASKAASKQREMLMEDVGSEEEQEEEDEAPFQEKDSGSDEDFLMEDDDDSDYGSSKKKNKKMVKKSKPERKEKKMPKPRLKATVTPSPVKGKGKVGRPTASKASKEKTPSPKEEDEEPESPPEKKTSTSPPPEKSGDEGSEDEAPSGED
- log2 fold change [1]: -0.114
- log2 fold change [2]: -0.128
- log2 fold change [3]: -0.028
- log2 fold change [4]: -0.13
- log2 fold change [5]: 0.037
- log2 fold change [6]: 0.169
- log2 fold change [7]: 0.005
- log2 fold change [8]: 0.055
- log2 fold change [9]: 0.059
- log2 fold change [10]: 0.034
- log2 fold change [11]: -0.405 (active)
- log2 fold change [12]: 0.035
- log2 fold change [13]: 0.014
- log2 fold change [14]: 0.04
- log2 fold change [15]: -0.01
- log2 fold change [16]: -0.08
- log2 fold change [17]: -0.022
- log2 fold change [18]: -0.008
- log2 fold change [19]: -0.044
- log2 fold change [20]: 0.079

Target: NCOR1 (UniProt O75376)
- log2 fold change [1]: -0.009
- log2 fold change [2]: -0.056
- log2 fold change [3]: 0.182
- log2 fold change [4]: -0.046
- log2 fold change [5]: -0.091
- log2 fold change [6]: 0.058
- log2 fold change [7]: 0.041
- log2 fold change [8]: -0.049
- log2 fold change [9]: 0.103
- log2 fold change [10]: 0.041
- log2 fold change [11]: 0.096
- log2 fold change [12]: -0.057
- log2 fold change [13]: -0.005
- log2 fold change [14]: -0.072
- log2 fold change [15]: 0.007
- log2 fold change [16]: -0.059
- log2 fold change [17]: -0.028
- log2 fold change [18]: 0.001
- log2 fold change [19]: -0.044
- log2 fold change [20]: -0.024

Target: NDUFA12 (UniProt Q9UI09)
UniProt Q9UI09, sequence (Q9UI09 whole entry, looked up): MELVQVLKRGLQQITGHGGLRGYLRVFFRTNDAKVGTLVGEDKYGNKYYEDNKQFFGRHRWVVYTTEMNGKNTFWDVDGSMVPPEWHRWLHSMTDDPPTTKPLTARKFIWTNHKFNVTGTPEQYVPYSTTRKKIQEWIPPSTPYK
- log2 fold change [1]: 0
- log2 fold change [2]: 0.089
- log2 fold change [3]: -0.158
- log2 fold change [4]: -0.031
- log2 fold change [5]: -0.107
- log2 fold change [6]: 0.029
- log2 fold change [7]: 0.109
- log2 fold change [8]: 0.062
- log2 fold change [9]: -0.007
- log2 fold change [10]: 0.326 (active)
- log2 fold change [11]: -0.018
- log2 fold change [12]: -0.038
- log2 fold change [13]: -0.227
- log2 fold change [14]: -0.061
- log2 fold change [15]: 0.04
- log2 fold change [16]: 0.077
- log2 fold change [17]: 0.07
- log2 fold change [18]: -0.052
- log2 fold change [19]: 0.004
- log2 fold change [20]: -0.033

Target: MON2 isoform 5 (UniProt Q7Z3U7)
UniProt Q7Z3U7, sequence (Q7Z3U7 whole entry, looked up): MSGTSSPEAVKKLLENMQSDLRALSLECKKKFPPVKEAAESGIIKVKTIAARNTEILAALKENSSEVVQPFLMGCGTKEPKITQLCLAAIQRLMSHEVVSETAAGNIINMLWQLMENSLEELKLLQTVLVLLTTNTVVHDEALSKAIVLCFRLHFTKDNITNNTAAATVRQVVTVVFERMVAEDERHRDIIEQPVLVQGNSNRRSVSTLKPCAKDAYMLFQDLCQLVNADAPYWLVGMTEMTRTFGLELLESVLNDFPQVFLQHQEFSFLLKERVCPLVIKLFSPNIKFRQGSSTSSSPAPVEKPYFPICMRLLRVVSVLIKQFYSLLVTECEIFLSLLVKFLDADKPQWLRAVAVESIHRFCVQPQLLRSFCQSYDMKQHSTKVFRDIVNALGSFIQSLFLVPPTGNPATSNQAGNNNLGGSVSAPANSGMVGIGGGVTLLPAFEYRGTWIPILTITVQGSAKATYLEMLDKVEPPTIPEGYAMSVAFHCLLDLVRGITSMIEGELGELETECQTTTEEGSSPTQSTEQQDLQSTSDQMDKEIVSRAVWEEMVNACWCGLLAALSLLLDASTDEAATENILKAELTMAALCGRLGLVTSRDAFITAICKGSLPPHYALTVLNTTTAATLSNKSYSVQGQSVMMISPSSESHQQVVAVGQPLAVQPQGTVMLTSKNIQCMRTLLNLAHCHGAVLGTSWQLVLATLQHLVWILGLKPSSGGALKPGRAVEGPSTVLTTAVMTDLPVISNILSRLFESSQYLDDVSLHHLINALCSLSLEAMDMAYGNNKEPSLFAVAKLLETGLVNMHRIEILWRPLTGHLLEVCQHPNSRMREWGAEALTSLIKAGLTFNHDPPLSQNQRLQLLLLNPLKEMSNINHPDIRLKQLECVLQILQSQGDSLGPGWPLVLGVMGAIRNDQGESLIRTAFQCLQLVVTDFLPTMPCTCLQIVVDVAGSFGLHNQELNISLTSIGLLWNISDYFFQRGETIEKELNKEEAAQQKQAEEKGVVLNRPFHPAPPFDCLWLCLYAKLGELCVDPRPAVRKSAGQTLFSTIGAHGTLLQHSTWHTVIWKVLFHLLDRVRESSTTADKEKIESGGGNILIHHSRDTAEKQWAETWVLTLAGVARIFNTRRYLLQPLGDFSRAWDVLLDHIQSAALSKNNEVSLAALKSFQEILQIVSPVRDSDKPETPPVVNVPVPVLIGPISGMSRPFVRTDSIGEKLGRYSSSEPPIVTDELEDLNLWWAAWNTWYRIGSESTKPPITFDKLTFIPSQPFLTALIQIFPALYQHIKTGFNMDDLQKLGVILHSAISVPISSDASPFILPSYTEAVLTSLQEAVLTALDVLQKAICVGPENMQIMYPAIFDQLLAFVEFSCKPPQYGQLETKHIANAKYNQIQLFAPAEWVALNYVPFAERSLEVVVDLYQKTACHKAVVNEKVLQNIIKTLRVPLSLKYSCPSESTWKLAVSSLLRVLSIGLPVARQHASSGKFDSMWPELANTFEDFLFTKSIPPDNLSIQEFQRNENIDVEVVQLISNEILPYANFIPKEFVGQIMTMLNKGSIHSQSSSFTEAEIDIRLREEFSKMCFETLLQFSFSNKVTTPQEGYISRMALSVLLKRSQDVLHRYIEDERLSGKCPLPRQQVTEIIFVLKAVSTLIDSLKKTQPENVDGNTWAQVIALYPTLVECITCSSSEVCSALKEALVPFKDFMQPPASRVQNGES
- log2 fold change [1]: -0.001
- log2 fold change [2]: 0.026
- log2 fold change [3]: -0.053
- log2 fold change [4]: -0.012
- log2 fold change [5]: -0.132
- log2 fold change [6]: 0.082
- log2 fold change [7]: 0.008
- log2 fold change [8]: 0.006
- log2 fold change [9]: -0.071
- log2 fold change [10]: -0.03
- log2 fold change [11]: -0.023
- log2 fold change [12]: 0.012
- log2 fold change [13]: -0.107
- log2 fold change [14]: -0.038
- log2 fold change [15]: -0.003
- log2 fold change [16]: 0.097
- log2 fold change [17]: 0.056
- log2 fold change [18]: 0.021
- log2 fold change [19]: -0.006
- log2 fold change [20]: -0.003

Target: NOL7 (UniProt Q9UMY1)
UniProt Q9UMY1, sequence (Q9UMY1 whole entry, looked up): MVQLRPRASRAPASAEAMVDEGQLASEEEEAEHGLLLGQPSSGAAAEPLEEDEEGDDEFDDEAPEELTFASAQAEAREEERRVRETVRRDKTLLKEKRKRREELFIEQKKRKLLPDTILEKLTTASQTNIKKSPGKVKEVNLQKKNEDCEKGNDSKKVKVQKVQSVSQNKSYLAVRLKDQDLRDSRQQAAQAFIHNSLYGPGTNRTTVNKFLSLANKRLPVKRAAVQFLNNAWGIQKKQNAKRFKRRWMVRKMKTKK
- log2 fold change [1]: 0.284
- log2 fold change [2]: -0.107
- log2 fold change [3]: -0.016
- log2 fold change [4]: 0.146
- log2 fold change [5]: 0.183
- log2 fold change [6]: -0.073
- log2 fold change [7]: -0.257
- log2 fold change [8]: -0.148
- log2 fold change [9]: 0.154
- log2 fold change [10]: -0.156
- log2 fold change [11]: 0.107
- log2 fold change [12]: 0.131
- log2 fold change [13]: 0.316
- log2 fold change [14]: 0.177
- log2 fold change [15]: -0.079
- log2 fold change [16]: -0.042
- log2 fold change [17]: -0.101
- log2 fold change [18]: 0.166
- log2 fold change [19]: 0.121
- log2 fold change [20]: -0.218

Target: NFYC (UniProt Q13952)
UniProt Q13952, sequence (Q13952 whole entry, looked up): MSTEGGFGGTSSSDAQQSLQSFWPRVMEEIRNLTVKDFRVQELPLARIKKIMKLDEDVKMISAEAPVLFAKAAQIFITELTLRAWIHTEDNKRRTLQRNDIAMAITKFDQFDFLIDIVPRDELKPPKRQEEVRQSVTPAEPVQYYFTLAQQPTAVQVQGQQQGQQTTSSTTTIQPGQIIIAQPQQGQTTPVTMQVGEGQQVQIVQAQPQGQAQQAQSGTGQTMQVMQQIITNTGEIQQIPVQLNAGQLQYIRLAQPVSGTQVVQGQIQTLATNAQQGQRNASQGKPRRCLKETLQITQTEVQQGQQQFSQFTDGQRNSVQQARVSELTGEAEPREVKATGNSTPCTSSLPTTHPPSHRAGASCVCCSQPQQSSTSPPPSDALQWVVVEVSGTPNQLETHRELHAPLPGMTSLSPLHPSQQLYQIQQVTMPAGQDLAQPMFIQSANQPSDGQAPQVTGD
- log2 fold change [1]: -0.017
- log2 fold change [2]: -0.041
- log2 fold change [3]: -0.024
- log2 fold change [4]: -0.021
- log2 fold change [5]: 0.032
- log2 fold change [6]: -0.008
- log2 fold change [7]: 0.014
- log2 fold change [8]: 0.048
- log2 fold change [9]: 0.038
- log2 fold change [10]: 0.066
- log2 fold change [11]: 0.008
- log2 fold change [12]: -0.079
- log2 fold change [13]: -0.054
- log2 fold change [14]: -0.027
- log2 fold change [15]: -0.034
- log2 fold change [16]: -0.057
- log2 fold change [17]: -0.002
- log2 fold change [18]: 0.024
- log2 fold change [19]: -0.058
- log2 fold change [20]: -0.044

Target: NUP107 (UniProt P57740)
UniProt P57740, sequence (P57740 whole entry, looked up): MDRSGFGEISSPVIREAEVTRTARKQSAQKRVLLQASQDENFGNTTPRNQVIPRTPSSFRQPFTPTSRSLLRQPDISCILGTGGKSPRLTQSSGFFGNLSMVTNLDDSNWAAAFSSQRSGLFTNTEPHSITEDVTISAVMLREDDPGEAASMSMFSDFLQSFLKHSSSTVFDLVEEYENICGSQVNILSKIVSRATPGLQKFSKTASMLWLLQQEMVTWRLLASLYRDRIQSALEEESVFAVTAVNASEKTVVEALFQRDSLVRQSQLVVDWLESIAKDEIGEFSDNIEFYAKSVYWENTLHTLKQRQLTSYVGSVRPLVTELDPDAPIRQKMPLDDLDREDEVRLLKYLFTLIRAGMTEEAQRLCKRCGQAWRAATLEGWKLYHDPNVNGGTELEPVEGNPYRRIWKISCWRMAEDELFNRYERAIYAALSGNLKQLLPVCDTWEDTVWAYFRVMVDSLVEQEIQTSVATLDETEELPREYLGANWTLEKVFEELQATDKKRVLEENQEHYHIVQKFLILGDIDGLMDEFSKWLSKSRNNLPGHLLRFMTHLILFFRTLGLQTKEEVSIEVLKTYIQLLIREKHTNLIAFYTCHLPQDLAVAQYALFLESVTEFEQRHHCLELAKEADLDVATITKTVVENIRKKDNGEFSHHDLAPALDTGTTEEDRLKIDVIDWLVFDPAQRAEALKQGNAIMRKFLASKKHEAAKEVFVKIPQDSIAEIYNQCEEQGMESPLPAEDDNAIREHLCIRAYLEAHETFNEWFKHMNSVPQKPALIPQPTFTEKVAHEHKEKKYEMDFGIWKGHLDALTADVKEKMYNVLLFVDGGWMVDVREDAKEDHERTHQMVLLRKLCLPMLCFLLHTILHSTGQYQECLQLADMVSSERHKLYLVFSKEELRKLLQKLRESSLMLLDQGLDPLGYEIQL
- log2 fold change [1]: -0.013
- log2 fold change [2]: 0.716 (active)
- log2 fold change [3]: -0.027
- log2 fold change [4]: -0.012
- log2 fold change [5]: -0.12
- log2 fold change [6]: -0.145
- log2 fold change [7]: -0.077
- log2 fold change [8]: -0.008
- log2 fold change [9]: -0.026
- log2 fold change [10]: -0.036
- log2 fold change [11]: -0.009
- log2 fold change [12]: -0.022
- log2 fold change [13]: 0.056
- log2 fold change [14]: -0.032
- log2 fold change [15]: -0.039
- log2 fold change [16]: 0.416
- log2 fold change [17]: 0.016
- log2 fold change [18]: 0.085
- log2 fold change [19]: 0.045
- log2 fold change [20]: -0.109

Target: NAP1L1 (UniProt P55209)
UniProt P55209, sequence (P55209 whole entry, looked up): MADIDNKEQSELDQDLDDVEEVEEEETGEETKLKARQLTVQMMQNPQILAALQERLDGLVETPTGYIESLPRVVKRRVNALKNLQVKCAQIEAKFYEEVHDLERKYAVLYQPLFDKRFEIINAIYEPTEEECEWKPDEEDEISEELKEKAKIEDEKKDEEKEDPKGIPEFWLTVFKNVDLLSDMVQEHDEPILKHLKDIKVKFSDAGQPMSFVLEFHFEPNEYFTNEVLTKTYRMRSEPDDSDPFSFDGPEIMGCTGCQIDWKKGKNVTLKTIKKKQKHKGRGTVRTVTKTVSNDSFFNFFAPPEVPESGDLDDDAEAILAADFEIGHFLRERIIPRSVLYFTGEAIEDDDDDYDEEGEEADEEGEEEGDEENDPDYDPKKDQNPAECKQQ
- log2 fold change [1]: -0.018
- log2 fold change [2]: -0.094
- log2 fold change [3]: 0.009
- log2 fold change [4]: -0.044
- log2 fold change [5]: 0.05
- log2 fold change [6]: 0.022
- log2 fold change [7]: -0.004
- log2 fold change [8]: -0.039
- log2 fold change [9]: 0.001
- log2 fold change [10]: -0.014
- log2 fold change [11]: -0.084
- log2 fold change [12]: 0.049
- log2 fold change [13]: -0.01
- log2 fold change [14]: -0.016
- log2 fold change [15]: 0.02
- log2 fold change [16]: 0.008
- log2 fold change [17]: -0.01
- log2 fold change [18]: 0.069
- log2 fold change [19]: -0.038
- log2 fold change [20]: 0.069

Reference: the supplement of paper PMC10849652
